High-throughput results: PubChem BioAssay, Center for Chemical Genomics, University of Michigan
Dicer inh = inhibitors of human Dicer processing of pre-microRNA; Q9UPY3; cat-ELCCA pre-miR-21 Dicer processing, chemiluminescence; stronger effect = higher value; z-score at 25 µM; 47,000 tested, 6% active; AID 1347074; in the data active = z-score above about 3, passing the limit was not always enough;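 also: plate controls were vehicle for no effect and no enzyme for full effect; higher signal means more uncleaved substrate so more Dicer inhibition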
Starred values were filed as active, the others as inactive; ! = not confirmed by another sample. This is one part of a sample in which hits are shown more often than they occur.

SMILES	Dicer inh
Clc1ccccc1CSc1nnnn1-c1ccccc1	0.72
O=C(NCC1CCCO1)c1cc2n(n1)C(C(F)(F)F)CC(c1ccc(Br)cc1)N2 (configuration not stated)	3.7*
CS(=O)(=O)N1CCN(CC(O)Cn2c3ccccc3c3ccccc32)CC1 (configuration not stated)	1.4
COc1ccc(Nc2nc(-c3cccnc3)nc3ccccc23)cc1	-1.2
CC(=O)c1cc([N+](=O)[O-])c(Nc2ccc(Cl)cc2)s1	4.8*
CCc1ccc(C(Nc2ccccn2)c2ccc3cccnc3c2O)cc1 (configuration not stated)	8.3
O=C(Nc1cnn(Cc2ccccc2)c1)c1cc2n(n1)C(C(F)(F)F)CC(c1ccco1)N2 (configuration not stated)	-0.98
CNC(=S)N/N=C/c1cccc2ccccc12	1.2
Cc1cccc(NC(=O)/C=C/C(=O)O)c1C	0.56
Cc1cc(C)c(N/C(N)=N/c2nc(C)cc(=O)[nH]2)c(C)c1	1.4
CCOc1cccc(C2N=C(N)Nc3nc4ccccc4n32)c1 (configuration not stated)	-0.43
CC(C)N(CCC#N)C(=O)Nc1ccc2c(c1)CCO2	0.86
Cc1ccc(S(=O)(=O)Nc2ccc(O)c(S(=O)(=O)c3ccc(C)cc3)c2)cc1	4*
N=c1c2cnn(-c3ccccc3)c2ncn1NC(=S)Nc1ccc(Cl)cc1Cl	26
COc1ccc(/C(O)=C2\C(=O)C(=O)N(CCN(C)C)C2c2ccc(OC)cc2)cc1 (configuration not stated)	2
O=C(O)c1cc(-c2ccccn2)nc2ccccc12	-0.85
Nc1nnc(SCC(=O)N2CCN(S(=O)(=O)c3ccccc3)C2)s1	-0.59
CC(CCc1ccc(O)cc1)NCCc1ccc(O)c(O)c1 (configuration not stated)	7*!
Nc1cccc(-c2cc(C(=O)O)c3ccccc3n2)c1	-0.8
CCOC(=O)N1CCC(NC(=O)c2cc(C)cc(C)c2)CC1	-0.17
Cc1ccc(NC2=NC(c3ccccc3)n3c(nc(C)cc3=O)N2)c(C)c1 (configuration not stated)	2
O=C(NCc1ccccn1)C1c2ccccc2Oc2ccccc21	3.1*
C=CCOC(=O)C1=C(C)N=C2SCCC(=O)N2C1c1ccccc1F (configuration not stated)	-1.4
Cc1ncc(S(=O)(=O)Cc2cccs2)c(N)n1	5.2*
CCOC(=O)NNC(=S)Nc1ccccc1	1.6
SMILES	Dicer inh
S=C(NCCc1ccccc1)Nc1cccc(Cl)c1Cl	0.28
COc1ccc2c(c1)[C@@H]1C=CC[C@@H]1[C@H](c1ccc(C(=O)O)cc1)N2	4.2*
Cc1nc2ccccn2c1-c1csc(Nc2ccc(S(N)(=O)=O)cc2)n1	4.3*
CNC(=O)c1cccc2cccc(Sc3ccccc3C(=O)O)c12	25*
O=C(O)c1ccccc1S(=O)c1cc(C(=O)O)c(S(=O)c2ccccc2C(=O)O)cc1C(=O)O (configuration not stated)	-0.21
Cc1csc(Cn2nc(CC(=O)N/N=C/c3ccccc3)c3ccccc3c2=O)n1	-0.36
O=c1cc(-c2ccccc2)nc2scc(-c3ccc([N+](=O)[O-])cc3)n12	-0.14
O=C(c1nn2c(c1Cl)NC(c1ccco1)CC2C(F)(F)F)N1CCN(c2ccccc2)CC1 (configuration not stated)	5.3*
O=C(c1ccco1)N1CCN(Cc2ccc3c(c2)OCO3)CC1	6.2*
FC(F)(F)c1c(-c2nnnn2-c2ccccc2)cnn1-c1ccccc1Cl	-1.1
COc1cc(C(=O)NS(=O)(=O)c2ccccc2C)ccc1Cc1cn(C)c2ccc(NC(=O)OC3CCCC3)cc12	4.3*
COc1ccc2c(c1)CCC1=C2NC(=S)NC1c1cccc(Br)c1 (configuration not stated)	-1.8
CN1CCN(C(=O)c2cc3n(n2)C(C(F)(F)F)CC(c2ccccc2)N3)CC1 (configuration not stated)	3.2*
COCCN1C(=O)C(=O)/C(=C(\O)c2ccc(C)cc2)C12C(=O)N(C)c1ccccc12 (configuration not stated)	-0.78
COc1ccc(COC(=O)C2=C(C)NC3=C(C(=O)CCC3)C2c2ccc(OC)c(OC)c2)cc1 (configuration not stated)	1.2
COC(=O)c1ccc(C2C(C(=O)OC3CCCCC3)=C(C)NC3=C2C(=O)CC(C)(C)C3)cc1 (configuration not stated)	0.12
CCN(CC)C(=O)CN(C#N)c1nc(C)cc(C)n1	2.9
CC(O)(CNCc1ccc(Cl)cc1)CSc1ccc(Cl)cc1 (configuration not stated)	0.16
COc1ccc(/C=C2\N=C(SC)SC2=O)cc1Br	0.29
COc1ccc(/C=C2\OC(c3ccc(OC)c(OC)c3)=Cc3cc(OC)c(OC)cc32)cc1OC	0.23
Nc1ccc(-c2nc(-c3ccccc3)c3cc(N)ccc3n2)cc1	80
Nc1cc(=O)[nH]c(SCC(=O)Nc2ccc(Cl)cn2)n1	-0.36
Cc1onc(-c2ccccc2)c1C(=O)NCc1c(Cl)cccc1Sc1ccc(Cl)cc1	-3.9
Cc1cc2c(NC(=O)CSCC(=O)O)cccc2nn1	-1.4
CCCCc1c(COC)nc(N)[nH]c1=O	0.11
SMILES	Dicer inh
Cc1cc(C)cc(N/C=C(\C#N)S(=O)(=O)c2ccc(Cl)cc2)c1	-1.1
CCCCN1Cc2c(n(CC(=O)OCC)c3cc(-c4ccccc4)nn3c2=O)C1=O	-0.3
COc1cccc(/C=C2\SC(=S)NC2=O)c1OC	-0.91
CC(C)Sc1cc(C#N)c2cc(Br)ccc2n1	-0.14
C=CC(=C)CC(NC)c1ccccc1 (configuration not stated)	1.5
Oc1ccc(-c2csc(Nc3ccccn3)n2)cc1	0.3
O=c1onc(-c2ccccc2)n1-c1cccc([N+](=O)[O-])c1	-0.1
CC(C)(CO)NC(=S)Nc1ccc(F)cc1F	0.1
CCCCCOc1ccc2c(C)cc(=O)oc2c1	-0.33
